Experimental data taken from PubChem BioAssay (NCATS).
Inconclusive results are not listed. The source made the active and inactive calls. Calls come from the whole dose curve; as a rule, active = well fitted inhibition curve with a large enough effect; inconclusive = small, poorly fitted or top-dose-only effect; inactive = flat fitted curve, though single readings scatter.

How the values were obtained:
[1] = qHTS profiling for inhibitors of Plasmodium falciparum proliferation (AID 504749);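 for activity, negative = inhibition: 0% = DMSO vehicle and full inhibition = artemisinin control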; for all read-outs here: nearly all actives have a fitted effect of over 60% in size; details: P. falciparum in erythrocytes, SYBR Green DNA, 72 h; for activity, negative = inhibition: at 28.7 µM (top of the series)
How it was run: (§1)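 Infected RBCs, 0.3% parasitemia/2.5% Hct final; cpd 72 h, 37 C, 5% CO2; lysis buffer with saponin/triton/SYBR Green I, o/n RT dark; FI 485/535; norm. to artemisinin (0.29 uM) and DMSO.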

[2] = system: 3D7; experiment: as above; details: P. falciparum in erythrocytes, SYBR Green DNA, 72 h; series mostly up to 28.7 µM
How it was run: as §1

[3] = system: AA1029; experiment: as above; details: P. falciparum in erythrocytes, SYBR Green DNA, 72 h; series mostly up to 28.7 µM
How it was run: as §1

[4] = system: AS120; experiment: as above; details: P. falciparum in erythrocytes, SYBR Green DNA, 72 h; series mostly up to 28.7 µM
How it was run: as §1

[5] = system: ATS189; experiment: as above; details: P. falciparum in erythrocytes, SYBR Green DNA, 72 h; series mostly up to 28.7 µM
How it was run: as §1

[6] = system: ATS95; experiment: as above; details: P. falciparum in erythrocytes, SYBR Green DNA, 72 h; series mostly up to 28.7 µM
How it was run: as §1

[7] = system: C2A; experiment: as above; details: P. falciparum in erythrocytes, SYBR Green DNA, 72 h; series mostly up to 28.7 µM
How it was run: as §1

[8] = system: CP185; experiment: as above; details: P. falciparum in erythrocytes, SYBR Green DNA, 72 h; series mostly up to 28.7 µM
How it was run: as §1

[9] = system: CP192; experiment: as above; details: P. falciparum in erythrocytes, SYBR Green DNA, 72 h; series mostly up to 28.7 µM
How it was run: as §1

[10] = system: CP194; experiment: as above; details: P. falciparum in erythrocytes, SYBR Green DNA, 72 h; series mostly up to 28.7 µM
How it was run: as §1

[11] = system: CP201; experiment: as above; details: P. falciparum in erythrocytes, SYBR Green DNA, 72 h; series mostly up to 28.7 µM
How it was run: as §1

[12] = system: CP211; experiment: as above; details: P. falciparum in erythrocytes, SYBR Green DNA, 72 h; series mostly up to 28.7 µM
How it was run: as §1

[13] = system: CP215; experiment: as above; details: P. falciparum in erythrocytes, SYBR Green DNA, 72 h; series mostly up to 28.7 µM
How it was run: as §1

[14] = system: CP217; experiment: as above; details: P. falciparum in erythrocytes, SYBR Green DNA, 72 h; series mostly up to 28.7 µM
How it was run: as §1

[15] = system: CP237; experiment: as above; details: P. falciparum in erythrocytes, SYBR Green DNA, 72 h; series mostly up to 28.7 µM
How it was run: as §1

[16] = system: CP238; experiment: as above; details: P. falciparum in erythrocytes, SYBR Green DNA, 72 h; series mostly up to 28.7 µM
How it was run: as §1

[17] = system: CP247; experiment: as above; details: P. falciparum in erythrocytes, SYBR Green DNA, 72 h; series mostly up to 28.7 µM
How it was run: as §1

[18] = system: CP191; experiment: as above; details: P. falciparum in erythrocytes, SYBR Green DNA, 72 h; series mostly up to 28.7 µM
How it was run: as §1

[19] = system: CP203; experiment: as above; details: P. falciparum in erythrocytes, SYBR Green DNA, 72 h; series mostly up to 28.7 µM
How it was run: as §1

[20] = system: 7G8; experiment: as above; details: P. falciparum in erythrocytes, SYBR Green DNA, 72 h; series mostly up to 28.7 µM
How it was run: as §1
Potency is the fitted concentration of half-maximal effect.

COc1ccccc1N1CCN(CCCC(=O)c2ccc(F)cc2)CC1
inactive: activity, negative = inhibition ([1]; parasite line A) -16.2% | activity, negative = inhibition ([1]; parasite line B) 9.5% | Potency [2] | Potency [3] | Potency [4] | Potency [5] | Potency [6] | Potency [7] | Potency [8] | Potency [9] | Potency [10] | Potency [11] | Potency [12] | Potency [13] | Potency [14] | Potency [15] | Potency [16] | Potency [17]

CC1CCC(NC(=O)N(CCCl)N=O)CC1 (stereo unspecified)
inactive: activity, negative = inhibition ([1]; parasite line A) 9.36% | activity, negative = inhibition ([1]; parasite line B) 3.89% | Potency [2] | Potency [3] | Potency [4] | Potency [5] | Potency [6] | Potency [7] | Potency [8] | Potency [18] | Potency [9] | Potency [10] | Potency [11] | Potency [19] | Potency [12] | Potency [13] | Potency [14] | Potency [15] | Potency [16] | Potency [17]

CSc1nc2cc(Oc3cccc(Cl)c3Cl)c(Cl)cc2[nH]1
active: Potency ([1]; parasite line A) 3.98 µM | Potency ([1]; parasite line B) 11.2 µM | Potency [20] 8.91 µM | Potency [3] 11.2 µM | Potency [4] 11.2 µM | Potency [5] 6.31 µM | Potency [6] 8.91 µM | Potency [8] 11.2 µM | Potency [18] 3.98 µM | Potency [10] 13.5 µM | Potency [11] 10.7 µM | Potency [12] 10.7 µM | Potency [13] 9.53 µM | Potency [14] 3.98 µM | Potency [15] 11.2 µM | Potency [16] 8.91 µM | Potency [17] 3.16 µM

O=C(CCCN1CCN2CCCC2C1)c1ccc(F)cc1 (stereo unspecified)
active: Potency [15] 10 µM
inactive: activity, negative = inhibition ([1]; parasite line A) 12% | activity, negative = inhibition ([1]; parasite line B) 7.07% | Potency [2] | Potency [4] | Potency [7] | Potency [8] | Potency [18] | Potency [9] | Potency [11] | Potency [19] | Potency [13] | Potency [14] | Potency [17]

O.O.O.O.O.O.O.O=S(=O)([O-])[O-].[Co+2]
active: Potency ([1]; parasite line A) 11.2 µM | Potency ([1]; parasite line B) 8.91 µM | Potency [20] 2.82 µM | Potency [3] 8.91 µM | Potency [4] 5.01 µM | Potency [5] 11.2 µM | Potency [6] 5.01 µM | Potency [7] 12.6 µM | Potency [8] 12.6 µM | Potency [18] 8.91 µM | Potency [10] 7.57 µM | Potency [11] 7.57 µM | Potency [19] 6.75 µM | Potency [12] 9.53 µM | Potency [14] 11.2 µM | Potency [16] 7.94 µM | Potency [17] 11.2 µM

O=C(CCCN1CCC(C(=O)c2ccc(F)cc2)CC1)c1ccc(F)cc1
active: Potency [20] 11.2 µM | Potency [18] 2 µM
inactive: activity, negative = inhibition ([1]; parasite line A) -20.7% | activity, negative = inhibition ([1]; parasite line B) 15.1% | Potency [3] | Potency [4] | Potency [7] | Potency [8] | Potency [9] | Potency [11] | Potency [12] | Potency [13] | Potency [14] | Potency [16]

CCCCC/C=C\C/C=C\C/C=C\CCCCC(=O)O
inactive: activity, negative = inhibition ([1]; parasite line A) -2.11% | activity, negative = inhibition ([1]; parasite line B) -8.25% | Potency [2] | Potency [3] | Potency [4] | Potency [5] | Potency [6] | Potency [7] | Potency [8] | Potency [18] | Potency [9] | Potency [10] | Potency [11] | Potency [19] | Potency [12] | Potency [13] | Potency [14] | Potency [15] | Potency [16] | Potency [17]

CC(C)=CCC/C(C)=C/C=C/C(C)=C/C=C/C(C)=C/C=C/C=C(C)/C=C/C=C(C)/C=C/C=C(\C)CCC=C(C)C
inactive: activity, negative = inhibition ([1]; parasite line A) -19% | activity, negative = inhibition ([1]; parasite line B) -16% | Potency [3] | Potency [5] | Potency [6] | Potency [7] | Potency [8] | Potency [9] | Potency [10] | Potency [11] | Potency [19] | Potency [12] | Potency [13] | Potency [14] | Potency [16] | Potency [17]
